Only some compounds are listed: those with a hit (about 5.3% of all), similar ones and a draw of the others.
Tau fibril FP: tau fibrillization inhibition (FP). Potency, µM (highest dose often 57.7 µM), without a hit: at the highest dose activity, negative = inhibition, hits mostly inhibitors. hit rate 0.39% among 280,000. AID 1468. K18 P301L tau heparin fibrillization, Alexa594 FP, 6 h. P10636; note: potency is the fitted concentration of half-maximal effect; nearly all actives have a fitted effect of over 55% in size
Target sequence (P10636 561-689 P618L limits assumed): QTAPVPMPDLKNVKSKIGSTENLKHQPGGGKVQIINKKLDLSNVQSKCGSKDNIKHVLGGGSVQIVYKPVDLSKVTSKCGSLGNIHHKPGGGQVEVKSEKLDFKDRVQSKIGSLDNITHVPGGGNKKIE
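Human K18 P301L fragment (15 uM unlabeled plus 0.24 uM Alexa 594-labeled) in 100 mM sodium acetate pH 7 with compound, aggregation induced by 20 uM heparin for 6 hr at 37 C. ThT (30 uM) added for 1 hr, then Alexa 594 FP read.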
Tau fluor counter: counter-screen for tau fibril formation inhibitors | hit rate 0.93% among 280,000 | Potency, µM (doses to about 57.7 µM), inactives show at the top dose activity change, negative = decrease | tau K18 P301L Alexa594 fluorescence, heparin fibrillization; note: potency is the fitted concentration of half-maximal effect; nearly all actives have a fitted effect of over 55% in size
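Human K18 P301L tau (15 uM unlabeled plus 0.24 uM Alexa 594-labeled, final) in 100 mM sodium acetate pH 7 was mixed with compound and 20 uM heparin and incubated 6 hr at 37 C.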
JMJD2E inh: inhibitors of human JMJD2E histone demethylase | hit rate 1.6% among 230,000 | AID 2147 | Potency, µM (top dose mostly 57.1 µM), inactives show top-dose activity change, negative = inhibition, most hits filed as inhibitors | JMJD2E catalytic domain, FDH-coupled NADH fluorescence (FDH is formaldehyde dehydrogenase) | B2RXH2; active = well fitted inhibition curve with a large enough effect, not every such curve was filed as active; inconclusive = small, poorly fitted or top-dose-only effect, or another doubt; inactive = no such curve, though single readings can be large or run the other way;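 note: potency is the fitted concentration of half-maximal effect; 0% = wells with enzyme and -100% = buffer wells without enzyme; nearly all actives have a fitted effect of over 50% in size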
Target sequence (B2RXH2 1-337 limits assumed): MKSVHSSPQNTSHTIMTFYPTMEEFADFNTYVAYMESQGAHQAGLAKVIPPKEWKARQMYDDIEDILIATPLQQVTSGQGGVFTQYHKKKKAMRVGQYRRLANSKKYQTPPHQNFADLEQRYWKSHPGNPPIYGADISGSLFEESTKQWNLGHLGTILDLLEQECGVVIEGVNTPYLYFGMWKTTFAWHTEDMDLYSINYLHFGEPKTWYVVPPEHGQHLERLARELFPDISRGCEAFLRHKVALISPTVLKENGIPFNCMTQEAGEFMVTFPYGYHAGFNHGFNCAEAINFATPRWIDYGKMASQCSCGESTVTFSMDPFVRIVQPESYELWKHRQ
FBPA coupling cs: coupling enzyme interference in Giardia aldolase counter-screen. hit rate 0.67% among 290,000. coupling enzyme system counterscreen, AmpLite Red fluorescence. activity change, negative = inhibition, % at 58.2 µM, hits read low; in the data active = activity change below about -30%
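Counterscreen lacking aldolase: glyceraldehyde-3-phosphate coupling-enzyme reagent preincubated 10 min at RT with compound (at 57.5 uM final), then substrate/coupling system with AmpLite Red added; fluorescence read at 525/598 nm after 20 min RT.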
Sfp inh: inhibitors of Bacillus subtilis Sfp phosphopantetheinyl transferase; Q9F4F7; Biochemical Sfp PPTase activity, qHTS; Potency, µM, inactives show largest response in the series, negative = inhibition, hits mostly inhibitors; hit rate 3.5% among 310,000;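 note: the enzyme is Sfp with the accession as filed and its product quenches rhodamine fluorescence; potency is the fitted concentration of half-maximal effect; 0% = enzyme reaction without inhibitor and -100% = no enzyme wells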
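After 15 min at room temperature with compound, 15 nM Sfp received 5 uM rhodamine-CoA plus 12.5 uM BHQ-2-ybbR (50 mM Hepes pH 7.6, 10 mM MgCl2). Rate came from the fluorescence difference over 30 min, ex 525/em 598 nm.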
Tau fibril ThT: inhibitors of human tau fibril formation, thioflavin T binding; AID 1460; P10636; hit rate 2.1% among 270,000; recombinant tau K18 P301L, heparin-induced fibrillization, ThT fluorescence; Potency, µM (highest dose often 57.4 µM), without a hit: at the highest dose activity, negative = inhibition, usual class: inhibitors; note: potency is the fitted concentration of half-maximal effect; nearly all actives have a fitted effect of over 55% in size
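Using a mix of unlabeled (15 uM) and Alexa 594-labeled (0.24 uM) tau K18 P301L, heparin-triggered fibrillization over 6 hr at 37 C was scored by ThT fluorescence.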
The depositor's hits bear a star; i = inactive; ? = inconclusive; . = no result shown; ! = a repeat was not active; [ ] = remark or other dose. Unless noted, calls come from the whole dose curve; as a rule, active = well fitted curve in the direction sought with a large enough effect; inconclusive = small, poorly fitted or top-dose-only effect, or another doubt; inactive = no such curve, though single readings can be large; an effect the other way counts as inactive or inconclusive. Unless noted, % is set by controls: 0 for no effect and ±100 for the full control effect.

SMILES | Tau fibril FP | Tau fluor counter | JMJD2E inh | FBPA coupling cs | Sfp inh | Tau fibril ThT
Cc1ccc(CNC(=O)Cn2ccn(-c3ccc(C)c(C)c3)c(=O)c2=O)cc1 | -10% | -8% | . | . | . | -3%
CSc1nn(CC(=O)Nc2cc(C)ccc2C)c(N)c1S(=O)(=O)c1ccccc1 | -6% | -23% | . | . | . | 3%
COc1ccc(/C=N/Nc2snc(SC)c2C#N)cc1OC | ? | 11µM*[quencher] | i | . | ? | 14µM*
Cc1cnc(NC2=NCCC2)s1 | 8% | -4% | 2% | 0 | -11% | -5%
CSc1nc(N)c2ncn([C@@H]3O[C@H](COP(=O)(O)OP(=O)(O)OP(=O)(O)O)[C@H](O)[C@H]3O)c2n1 | 3% | -3% | -11% | . | . | -1%
Cc1cccc(N(CC(=O)NCc2ccccc2)C(=O)Cn2nnc(-c3ccc(C)o3)n2)c1 | 1% | -6% | 4% | 1 | 22% | -1%
CCn1c(=O)c2cc(C(=O)N(CCCOC(C)C)Cc3ccco3)sc2c2ccccc21 | 7% | -17% | . | . | . | ?
COC1=C(OC)C(=O)C(CCCCCCCCCCO)=C(C)C1=O | -9% | ? | 18% | -65* | 4% | ?
Cc1cc(/C=C2/NC(=O)NC2=O)c(C)n1-c1ccccn1 | -2% | 3% | 25µM* | -1 | 11% | -3%
C[C@H](NC(=O)[C@@H](Cc1c[nH]c2ccccc12)NC(=O)[C@@H](N)Cc1cnc[nH]1)C(=O)N[C@@H](Cc1c[nH]c2ccccc12)C(=O)N[C@H](Cc1ccccc1)C(=O)N[C@@H](CCCCN)C(N)=O | . | . | . | 0 | 22% | .
CC1=C(C#N)C(c2cccnc2)C2=C(N1)c1ccccc1C2=O (centres undefined) | -10% | -14% | ? | 1 | 16% | ?
COC(=O)CC1c2ccccc2C=C(/C=C/c2ccc3c(c2)OCO3)N1C(=O)OC (centres undefined) | 4%[11.6 µM] | -5%[11.6 µM] | ? | 0 | 1% | -1%[11.5 µM]
COc1cccc([C@@H]2Oc3ccc(Br)cc3C(=O)[C@H]2OC(=O)NS(=O)(=O)c2ccc(C)cc2)c1 | 8% | -7% | 3% | 0 | 9% | -6%
O=S(=O)(c1ccc(NC(=S)NCCC(c2ccccc2)c2ccccc2)cc1)N1CCOCC1 | 14µM* | ? | -2% | -4 | 18% | 10%
Oc1ccccc1/C=N/NC(=S)NC1CC2C=CC1C2 (centres undefined) | 5% | ? | 25µM* | 4 | 14% | -1%
S=c1[nH]nc(-c2ccccn2)n1/N=C/c1ccccc1 | 5% | -3% | ? | 6 | 40µM* | 2%
Cc1cc(C)n2c(SCC(=O)NCc3ccc4c(c3)OCO4)nnc2n1 | 1% | -10% | -4% | -1 | 71µM* | .
COc1ccc2[nH]c3c(=O)n(CCCCC(=O)NCCN4CCCC4)c(=S)[nH]c3c2c1 | -3% | ? | ? | -9 | 79µM* | ?
O=C(NCCCN1CCCCC1)c1cc(Sc2ccc(Cl)cc2)nc2ccccc12 | -5% | -10% | . | . | . | 7%
CN(C)c1ncnc2ccc(-c3cccc(C#N)c3)cc12 | . | . | . | 8 | 11% | .
Cc1nc(S/C(=C\c2ccc(OCc3ccccc3Cl)cc2)C(=O)O)n[nH]1 | 5% | ? | 12% | 5 | 4% | ?
c1ccc2c(c1)OCC(c1nnc3sc(-c4ccc5c(c4)OCO5)nn13)O2 (centres undefined) | -3% | -15% | ? | 0 | 25µM* | ?
CCOc1ccc(OCC)c(Nc2nc3ccc(Cl)cc3n3cnnc23)c1 | ? | -11% | . | . | . | 1%
O=C(CSc1nnc2c3ccccc3c3ccccc3c2n1)Nc1ccccc1 | -11% | -27% | -10% | -44* | 9% | ?
CN1CCC2(CC1)CCN(C(=O)c1cc(C(F)(F)F)cc(C(F)(F)F)c1)CC2 | . | . | . | 4 | 1% | .
SMILES | Tau fibril FP | Tau fluor counter | JMJD2E inh | FBPA coupling cs | Sfp inh | Tau fibril ThT
CNC(=S)Nc1sc2c(c1C(=O)OC)CCC2 | ? | -13% | ? | 5 | 24% | -14%
O=C1C2=C(Nc3ccccc3SC2c2ccco2)c2ccccc21 (centres undefined) | ? | 16µM*[quencher] | ? | -11 | ? | 13µM*
CC(C)(C)C1CCc2nc(NC(=O)c3cccc(Cl)c3)sc2C1 (centres undefined) | -13% | -11% | . | . | . | -15%
Cc1onc(C(=O)Nc2ccccc2C(F)(F)F)c1[N+](=O)[O-] | . | . | . | . | 12% | .
O=c1cc2oc3cc(O)c(O)cc3c(-c3ccccc3[N+](=O)[O-])c-2cc1O | . | . | . | -20 | 35µM* | .
CC[C@H](C)[C@H](NC(=O)[C@@H]1CCCN1C(=O)[C@H](Cc1cnc[nH]1)NC(=O)[C@@H](NC(=O)[C@H](Cc1ccc(O)cc1)NC(=O)[C@@H](NC(=O)[C@H](CCCN=C(N)N)NC(=O)CNC)C(C)C)[C@@H](C)CC)C(=O)O | . | . | . | 1 | 24% | .
O=C(NC(NC(=S)Nc1ccccc1C(=O)O)C(Cl)(Cl)Cl)c1ccco1 (centres undefined) | -4% | -9% | ? | 4 | 40µM* | ?
COc1ccc2ccccc2c1/C=N/NC(=O)c1cccc(Br)c1 | ? | -21% | ? | 0 | 12% | ?
Cc1cccc(Nc2nc(-c3ccc(O)c(O)c3)cs2)n1 | . | . | . | -6 | -12% | .
COC(=O)/C(=C1/OC(=O)C(c2ccccc2)=C1O)c1ccccc1 | 0% | -9% | -1% | 14 | -8% | ?
CCCCCn1cc2c(c1-c1ccc(Cl)cc1)c(=O)n(C)c(=O)n2C | -7% | -15% | . | . | . | ?
Cn1cnc2c(N3CCCCC3)nccc21 | -3% | 2% | ? | -8 | -11% | -3%
CCOC(=O)c1c(-c2ccc(C)cc2)csc1NC(=O)CCN1CCOCC1 | 2% | -4% | 32µM* | 0 | ? | -5%
Cc1cc(C)n(CCC(=O)N/N=C/c2ccc(O)cc2)n1 | 4% | -7% | -2% | -1 | -9% | -7%
O=C1C2=C(Nc3ccccc3SC2c2ccc(C(F)(F)F)cc2)c2ccccc21 (centres undefined) | 10µM* | 2.8µM*[quencher] | . | . | . | ?
O=C(O)c1cc(-c2ccco2)[nH]n1 | -2% | 1% | -7% | -10 | 22µM* | ?
COc1cccc(-c2cnc(NCc3cc(Cl)ccc3O)n2C)c1 | 15% | 20µM*[quencher] | ? | 2 | ? | ?
CC12CCC=CC1C(c1ccc(F)c(/C=C/c3ccccc3)c1)N(Cc1ccccc1)C2=O (centres undefined) | . | . | . | 0 | ? | .
Cc1nccc(-c2cccc(N/N=C(\C#N)C(=O)c3ccccc3)c2)n1 | 3% | ? | -7% | 5 | 3% | 8.9µM*

From PubChem BioAssay
